Experimental findings from PubChem BioAssay AID2174 (The Scripps Research Institute Molecular Screening Center, 2009) are described below.

Screen size: about 320,000 compounds; about 500 (0.16%) were called active. The sample holds actives, similar compounds and a random draw of the others, so the mix is not that of the screen.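 The calls were made as follows: active = inhibition above the mean of all tested compounds plus 3 SD, set per campaign (cut at about 14% in these data); inactive = the rest.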

For the assay, the target named is Acyl-protein thioesterase 1 (Homo sapiens) (UniProt O75608). In words: inhibition of human lysophospholipase 1 – biochemical, fluorescence polarization, FP-Rh probe ABPP, counter-screen for PME1 inhibitor project, primary screen (AID 2174).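 Also: inhibitors block serine hydrolase probe labeling of LYPLA1 so polarization falls; 0% = enzyme with DMSO and 100% = wells lacking LYPLA1.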 Particulars: recombinant LYPLA1, FP-Rh probe fluorescence polarization; at 5.9 µM; active compounds read high. A general note: Fluorescence polarisation rises when a labelled molecule tumbles more slowly, as on binding a larger partner.
Sequence of Acyl-protein thioesterase 1 (Homo sapiens) (O75608 whole entry, looked up): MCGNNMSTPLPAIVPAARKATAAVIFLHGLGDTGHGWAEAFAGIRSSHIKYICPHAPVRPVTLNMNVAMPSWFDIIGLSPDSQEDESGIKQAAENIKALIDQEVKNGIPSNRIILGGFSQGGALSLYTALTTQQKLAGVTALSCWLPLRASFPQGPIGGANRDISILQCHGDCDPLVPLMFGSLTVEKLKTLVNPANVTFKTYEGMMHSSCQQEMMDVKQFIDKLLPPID
One may read the inhibition as the relative decrease from the control value, in per cent. Regarding `CCOc1ccc(S(=O)(=O)N2CCCCC2)cc1NC(=O)CN1CCCC1c1cccs1` (centres undefined), the inhibition is -2.05% (inactive).

For `Cc1cc(C)c(C#N)c(SCC(=O)NN2CC(=O)N(c3ccccc3F)CC2=O)n1`, the inhibition was -0.67% (inactive).

As to `O=c1[nH][nH]c(C(F)(F)F)c1C=NCc1ccccc1Cl`, the inhibition was 1.78% (inactive).

Regarding `Cc1ccc(N(CC(=O)NC2CCCCC2)C(=O)CCCC(=O)Nc2ccccn2)c(C)c1`, the inhibition was -5.08% (inactive).

For the molecule `CCCCCCCCCCCC(=O)O`, the inhibition is 1.07% (inactive).

Take `O=C(/C=C/c1cccc(C(F)(F)F)c1)N1CCN(c2ccccn2)CC1`: the inhibition is -2.76% (inactive).

`CN(Cc1ccc(F)cc1Cl)S(=O)(=O)c1cccs1`: the inhibition was 4.05% (inactive).

In the case of `CCCCn1c(N)c(N(CCC(C)C)C(=O)c2ccc([N+](=O)[O-])o2)c(=O)[nH]c1=O`, the inhibition is -7.18% (inactive).

`CCOC(=O)NN1C(=O)c2ccccc2NC1c1ccccc1O` (centres undefined): the inhibition is 2.15% (inactive).

On to `Cc1ccc(NC(=O)c2ccc(CSc3ncnc4nc[nH]c34)cc2)c(C)c1`, for which the inhibition was -1.38% (inactive).

In the case of `CCOC(=O)c1sc2nc(C)nc(Nc3ccc(OC)c(OC)c3)c2c1C`, the inhibition was -0.83% (inactive).

As to `COc1ccccc1N1CC(C(=O)NCCN2C(=O)S/C(=C\c3cccnc3)C2=O)CC1=O` (centres undefined), the inhibition was -0.75% (inactive).

Consider `CCCCn1c(N)c(N(CC(C)C)C(=O)C2CSC3(C)CCC(=O)N23)c(=O)[nH]c1=O` (centres undefined), for which the inhibition was -1.21% (inactive).

For `O=C(O)c1ccccc1-c1ccccc1C(=O)NCCc1ccccc1`, the inhibition was -3.92% (inactive).

For `CCNC(=O)CC1C(=O)N(c2ccc(F)cc2)C(=O)N1Cc1cccs1` (centres undefined), the inhibition is 1.31% (inactive).

`Cc1sc2ncn(CC(=O)NCCCC(=O)NCc3ccc(F)cc3)c(=O)c2c1C`: the inhibition was 3.83% (inactive).

As for `O=C1CN(C(=O)COc2c(Cl)cccc2Cl)c2ccccc2N1`, the inhibition is -0.08% (inactive).

For the molecule `COc1ccc(-c2nc(CS(=O)CC(=O)NCc3ccccc3)c(C)o2)cc1OC` (centres undefined), the inhibition is -1.5% (inactive).

As to `CCOC(=O)C1=C(CC)Nc2ccccc2N=C1NC(=O)c1cccc(S(=O)(=O)N2CCCC2)c1`, the inhibition was -0.79% (inactive).

`COC(=O)[C@@H]1CC[C@H](C)[C@@H](c2ccc(C)cc2)N1C(=O)c1ccc(/C=N/O[C@H](C)c2cn([C@@H]3COC[C@H]3O)nn2)cc1`: the inhibition is -1.13% (inactive).

As for `Cc1c(Br)c([N+](=O)[O-])nn1CC(=O)N1CCN(Cc2ccccc2)CC1`, the inhibition is 1.03% (inactive).

Consider `C=C(C)CSc1nc(N)c2c3c(sc2n1)CCC3`, for which the inhibition was -2.73% (inactive).

Consider `O=C(CN1CCCCCC1)Nc1ccc(S(=O)(=O)N2CCCCC2)cc1`, for which the inhibition is 1.21% (inactive).

As to `COc1ccccc1-n1c(=S)[nH]c2c(sc(=S)n2-c2ccc(C)cc2C)c1=O`, the inhibition was 2.01% (inactive).

For `CCn1c(SCc2ccccc2)nc2cc(OC)c(OC)cc2c1=O`, the inhibition was -1.81% (inactive).

As to `O=C(NC(Cc1ccc(O)cc1)C(=O)O)/C(=C/c1ccccc1)NC(=O)c1ccccc1` (centres undefined), the inhibition is -3.61% (inactive).

Turning to `COc1ccc(C(C)NC(=O)C2CCCC2)cc1` (centres undefined), the inhibition was 0.96% (inactive).

For `CCOC(=O)c1nnn2c1nc(N1CCN(c3ccccc3)CC1)c1ccccc12`, the inhibition is -0.46% (inactive).

As to `Cc1ccccc1C(=O)NC(=S)NC1CC1`, the inhibition was -2.2% (inactive).

With `CCCCN(C(=O)/C=C/c1ccco1)c1c(N)n(CC(C)C)c(=O)[nH]c1=O`, the inhibition is -1.43% (inactive).

Turning to `Nc1nc(SCC(=O)NNc2c(Cl)cc(Cl)cc2Cl)n[nH]1`, the inhibition was 2.34% (inactive).

As to `CCOc1ccc(-n2cnnn2)cc1S(=O)(=O)N1CCC(C)CC1C` (centres undefined), the inhibition was 3.81% (inactive).

Take `O=C(COc1ccc2ccccc2c1)N1CCN(C(=O)c2cccs2)CC1`: the inhibition is 1.27% (inactive).

Turning to `CCn1cc(CN2CCC(C(=O)Nc3cccc(-c4cccc(Cl)c4)c3)CC2)c(C)n1`, the inhibition was -1.53% (inactive).

Consider `Cc1[nH]c2ccc(C(=O)N3CCN(C)CC3)cc2c1C`, for which the inhibition was 2.14% (inactive).

For the molecule `COc1cccc(-c2nc(CS(=O)CC(=O)NCc3ccc(F)cc3)c(C)o2)c1` (centres undefined), the inhibition is 1.75% (inactive).

Take `CCc1[nH]nc(C(=O)N2CCCC(CO)(Cc3ccc(F)cc3F)C2)c1C` (centres undefined): the inhibition is -0.39% (inactive).

For the molecule `C=CCNC(=S)NNC(=O)c1cc(Cl)ccc1OC`, the inhibition is 1.08% (inactive).

Consider `CCN(CC)S(=O)(=O)c1ccc(N2CCOCC2)c(NC(=O)c2ccc(=O)n(C)n2)c1`, for which the inhibition was 3.13% (inactive).

`C=CCNC(=O)c1sc(SC)cc1-c1ccc(Cl)cc1`: the inhibition is 21.3% (active).

In the case of `O=C(NCCc1ccccc1)C(=O)NCC1OCCN1S(=O)(=O)c1cccs1` (centres undefined), the inhibition was 2.86% (inactive).

For `COC(=O)c1cc2c(ccn2C)n1C`, the inhibition was -0.69% (inactive).

For the molecule `COc1ccc(N2CC(C(=O)NCCN3C(=O)S/C(=C\c4cccnc4)C3=O)CC2=O)c(OC)c1` (centres undefined), the inhibition was 67.3% (active).

Take `O=c1[nH]c2cccnc2n1-c1ccc([N+](=O)[O-])cc1`: the inhibition was -1.44% (inactive).

In the case of `CCOCCCNC(=O)c1cn(CC(C)C)c(=O)c2c1c1ccccc1n2C`, the inhibition is 0.47% (inactive).

`Cc1cccc(-n2c(SCC(N)=O)nc3c(c2=O)C2(CCCCC2)Cc2ccccc2-3)c1`: the inhibition is -3.86% (inactive).

Take `CCC(=C/c1sc2ccc3ccccc3c2[n+]1C)/C=C1\Sc2ccc3ccccc3c2N1C`: the inhibition is 25% (active).

Take `NS(=O)(=O)c1ccc(NC(=S)NNC(=O)c2cccs2)cc1`: the inhibition is 0.82% (inactive).

Turning to `O=[N+]([O-])c1ccc(N(CCO)Cc2ccccc2)c([N+](=O)[O-])c1`, the inhibition is -0.28% (inactive).

Regarding `CCOc1ncccc1C(=O)OCC(=O)c1c[nH]c2ccccc12`, the inhibition was -4.27% (inactive).

In the case of `O=C(N/N=C/c1ccsc1)c1cc(O)cc(O)c1`, the inhibition was 3.13% (inactive).

`COc1ccc(-c2nc(CS(=O)CC(=O)NCc3ccccn3)c(C)o2)cc1` (centres undefined): the inhibition was 25% (active).

As for `CCN(CC(=O)Nc1c(F)cccc1F)C(=O)c1ccc(S(=O)(=O)N2CCCCC2)cc1`, the inhibition was 0.21% (inactive).

For `COc1ccccc1C(=O)NC(CCSC)C(=O)NNC(=O)c1ccccc1C` (centres undefined), the inhibition was 2.08% (inactive).

For `Cn1cc(/C=C/C(=O)N2CCCC(C(=O)c3ccc(C(F)(F)F)cc3)C2)cn1` (centres undefined), the inhibition was -3.26% (inactive).

With `O=C(CCNS(=O)(=O)c1ccccc1C(F)(F)F)Nc1ccncc1`, the inhibition was -2.82% (inactive).

Consider `CSc1nc(-c2ccccc2)nc(C(Cl)Cl)n1`, for which the inhibition was 3.5% (inactive).

Consider `Cc1nc(C(=O)N2CCCC(C(=O)c3ccc(Cl)cc3)C2)cs1` (centres undefined), for which the inhibition was -0.29% (inactive).

Regarding `O=C(CCn1c(SCC(=O)c2ccccc2)nc2ccccc2c1=O)NCc1ccc(F)cc1`, the inhibition was 33.2% (active).

Take `Cc1c(C)c2ccc(OCC(=O)N3CCN(c4cccc(Cl)c4)CC3)cc2oc1=O`: the inhibition was 6.19% (inactive).

As to `COCCNc1nc2nonc2nc1N1CCCC1c1nccs1` (centres undefined), the inhibition was 1.24% (inactive).

With `CC(C)CC1(C(=O)NCc2ccccn2)C=CCN1C(=O)c1ccccc1` (centres undefined), the inhibition is 0.98% (inactive).

With `CC(C)(C)NC(=O)COc1ccc(CNc2ccc3[nH]c(=O)[nH]c3c2)cc1`, the inhibition is -1.08% (inactive).

Turning to `COc1ccc(S(=O)(=O)N(CCCN2CCCC2=O)Cc2cc3c(C)ccc(C)c3[nH]c2=O)cc1`, the inhibition was -0.26% (inactive).

Regarding `COc1cccc(C(C(=O)NC2CCCC2)N(C(=O)c2ccco2)c2cccc(C(C)=O)c2)c1OC` (centres undefined), the inhibition was 0.23% (inactive).

Consider `CC(C)(C)c1ccc(CCC2OCC(CN3CCOCC3)O2)cc1` (centres undefined), for which the inhibition is -1.79% (inactive).

`COc1ccccc1C(=O)NC(CCSC)C(=O)N1CCN(C/C=C/c2ccccc2)CC1` (centres undefined): the inhibition was 18.2% (active).

Take `CN1C(=O)c2ccccc2C(C(=O)NCCCN2CCCC2)C1c1c[nH]c2ccccc12` (centres undefined): the inhibition was 3.18% (inactive).

Take `CCOc1ccc(S(=O)(=O)N2CCCC(C(=O)N3CCC(C(N)=O)CC3)C2)cc1Cl` (centres undefined): the inhibition was -0.84% (inactive).

Regarding `O=C(COc1ccccc1Cl)Nc1ccc(C(=O)c2ccc(C(=O)O)cc2)cc1`, the inhibition was 0.16% (inactive).

For `COc1ccc(S(=O)(=O)N/N=C\c2ccc(OC)c(COc3ccc(C)cc3[N+](=O)[O-])c2)cc1`, the inhibition was 3.24% (inactive).

For `Cn1ccc(=NC=C(C#N)C#N)c2ccccc21`, the inhibition is -3.88% (inactive).

Consider `COc1ccc(CNC(=O)C(=O)NCC2OCCN2C(=O)c2ccc(OC)cc2)cc1` (centres undefined), for which the inhibition is -3.36% (inactive).

`CCn1c(SCC(=O)NC2CC2)nnc1-c1ccccn1`: the inhibition was -1.31% (inactive).

For `NC(=O)C1(N2CCCCC2)CCN(C2CC(=O)N(Cc3ccc(N4CCCC4=O)cc3)C2=O)CC1` (centres undefined), the inhibition was 2.22% (inactive).

Take `COC(=O)c1ccc2ccccc2c1OC1OC(CO)C(O)C(O)C1NC(C)=O` (centres undefined): the inhibition was -2.18% (inactive).

As for `Cc1c(Nc2nc3ccccc3nc2NS(=O)(=O)c2cccs2)c(=O)n(-c2ccccc2)n1C`, the inhibition was -0.16% (inactive).

For the molecule `O=C(NCc1ccccc1)[C@H]1C[C@@H]1[C@H](NP(=O)(c1ccccc1)c1ccccc1)c1ccccc1`, the inhibition was -4.27% (inactive).

With `CCCCN1C(=O)/C(=C2/Sc3ccc(Cl)cc3N2CC)SC1=S`, the inhibition was 2.19% (inactive).

As for `CCN1C(=NCCc2cccnc2)N[C@@H](c2ccccc2)C(C(=O)OC)=C1C`, the inhibition is -0.51% (inactive).

With `C=CCSC(CC)(CC)C(N)=O`, the inhibition was 6.47% (inactive).

Turning to `COCCOC(=O)c1sc(=S)n(CCOC)c1N`, the inhibition was 19.7% (active).

For the molecule `CCN1C(=O)/C(=c2\s/c(=C3\Sc4ccccc4N3C)c(=O)n2C)N(C)C1=S`, the inhibition was -0.75% (inactive).

For `Cc1cc(-c2ccccc2)nc(N2CCC(C(=O)NC34CC5CC(CC(C5)C3)C4)CC2)n1`, the inhibition was -0.18% (inactive).

Turning to `Cc1ccc(S(=O)(=O)N2CCC(C(=O)N[C@@H](C)C(=O)NCc3ccco3)CC2)cc1`, the inhibition is 48% (active).

For the molecule `CCCN(CCC)C(=O)C1c2ccccc2Oc2ccccc21`, the inhibition was -1.51% (inactive).

With `COc1ccccc1N1CCN(C(=O)c2ccc(Cl)c(S(=O)(=O)N3CCCC3)c2)CC1`, the inhibition is 1.54% (inactive).

For `COc1cccc(CNS(=O)(=O)c2csc(C(N)=O)c2)c1`, the inhibition is -2.15% (inactive).

In the case of `Cc1ccc(S(=O)(=O)N2CCC(C(=O)N[C@@H](C)C(=O)NCCc3ccccc3)CC2)cc1`, the inhibition is 2.54% (inactive).
